Shown are actives, neighbours in structure and some others; about 5.7% of the full set was active somewhere.
L3MBTL1 block: L3MBTL1 (human) inhibition. Potency, µM (highest dose often 57.1 µM), for inactives: at the highest dose activity, negative = inhibition, actives largely listed as inhibitors. AlphaScreen L3MBTL1–H3K9me1 peptide binding. AID 485360. actives 0.66% (n = 230,000). Q9Y468; further: potency means the concentration at half of the fitted maximal effect; on the % scale 0 is the no-effect control and ±100 the full control effect; nearly all actives have a fitted effect of over 60% in size
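AlphaScreen assay: L3MBTL1 (50 nM final) was preincubated 30 min at room temperature with biotinylated H3(1-15)K9me1 peptide (75 nM final), then 30 min with library compounds; streptavidin donor and nickel chelate acceptor beads (10 ug/mL final) added, 30 min dark.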
KDM4E inh: blocks human JMJD2E demethylase activity. B2RXH2. JMJD2E catalytic domain, FDH-coupled NADH fluorescence (FDH is formaldehyde dehydrogenase). Potency, µM (highest dose often 57.1 µM), inactives show at the top dose activity change, negative = inhibition, most hits filed as inhibitors. actives 1.6% (n = 230,000). AID 2147; active means well fitted inhibition curve with a large enough effect, not every such curve was filed as active; inconclusive means small, poorly fitted or top-dose-only effect, or another doubt; inactive means no such curve, though single readings can be large or run the other way;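 further: potency means the concentration at half of the fitted maximal effect; 0% = wells with enzyme and -100% = buffer wells without enzyme; nearly all actives have a fitted effect of over 50% in size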
Target sequence (B2RXH2 1-337 limits assumed): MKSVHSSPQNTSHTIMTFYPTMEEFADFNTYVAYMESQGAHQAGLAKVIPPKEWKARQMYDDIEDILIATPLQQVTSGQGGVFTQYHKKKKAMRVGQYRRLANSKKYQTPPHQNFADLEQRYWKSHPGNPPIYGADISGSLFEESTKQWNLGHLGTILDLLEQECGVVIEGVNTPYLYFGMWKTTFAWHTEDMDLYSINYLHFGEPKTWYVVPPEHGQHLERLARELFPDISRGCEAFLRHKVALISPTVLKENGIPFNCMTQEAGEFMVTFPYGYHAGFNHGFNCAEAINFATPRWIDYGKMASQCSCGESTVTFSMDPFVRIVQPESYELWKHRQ
JMJD2A Tudor inh: blocks the human JMJD2A Tudor domain; AlphaScreen JMJD2A-Tudor / H3K4me3 peptide binding; Potency, µM (top dose mostly 114 µM), for inactives: at the top dose activity change, negative = inhibition, usual class: inhibitors; actives 4.4% (n = 390,000); further: potency means the concentration at half of the fitted maximal effect; on the % scale 0 is the no-effect control and ±100 the full control effect; nearly all actives have a fitted effect of over 50% in size
BAZ2B block: BAZ2B (human) inhibition. Potency, µM (top dose mostly 114 µM), inactives show at the highest dose activity change, negative = inhibition, usual class: inhibitors. actives 4.4% (n = 360,000). AlphaScreen BAZ2B-H3K14Ac peptide displacement. AID 504333. Q9UIF8; further: potency means the concentration at half of the fitted maximal effect; on the % scale 0 is the no-effect control and ±100 the full control effect; nearly all actives have a fitted effect of over 60% in size
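BAZ2B 50 nM plus b-H3(5-23)K14Ac 50 nM, PBS pH 7.4/0.01% Tween-20, 30 min RT; compound added (max 110 uM), 30 min RT; streptavidin donor/Ni-chelate acceptor beads 10 ug/mL final, 20 min dark; AlphaScreen read.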
HP1b binding inh: HP1-beta chromodomain-methylated histone interaction inhibition | actives 0.56% (n = 390,000) | Potency, µM (highest dose often 114 µM), for inactives: at the highest dose activity change, negative = inhibition, actives largely listed as inhibitors | AlphaScreen HP1-beta / biotin-H3K9me3 peptide binding; further: potency means the concentration at half of the fitted maximal effect; nearly all actives have a fitted effect of over 70% in size
Target sequence (P83916 whole entry, looked up): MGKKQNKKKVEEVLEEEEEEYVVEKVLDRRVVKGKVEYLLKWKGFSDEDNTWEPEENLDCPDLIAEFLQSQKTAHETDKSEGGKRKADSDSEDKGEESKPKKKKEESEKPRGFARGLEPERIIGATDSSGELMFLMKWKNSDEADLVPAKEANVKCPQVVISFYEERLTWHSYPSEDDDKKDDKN
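Compound inhibition of the preformed complex between 50 nM HP1-beta and 50 nM biotinylated H3K9me3 peptide was read by AlphaScreen. Buffer was PBS pH 7.4 with 0.01% Tween-20. Incubations ran 30 min at room temperature, with 10 ug/mL donor/acceptor beads.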
PI5P4Ka inh: blocks human PI5P4K alpha kinase activity | PI5P4Kalpha enzyme, ADP-Glo luminescence, 60 min; stronger effect = lower value | max response, % | actives 1.2% (n = 330,000) | AID 652105; active means max response of -50% or lower; inconclusive means between -30% and -50%; inactive means -30% or higher; further: value at the top dose of about 77 µM; on the % scale 0 is the no-effect control and ±100 the full control effect
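Enzyme plus substrate dispensed, test compounds pinned in, then ATP (5 microM final) added. After 60 min at RT, ADP-Glo reagent 1 for 45 min and reagent 2 for 30 min preceded luminescence imaging.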
Starred values were filed as active, the others as inactive; [ ] = remark or other dose. Unless noted, the call rests on the fitted dose curve; in most records, active means well fitted inhibition curve with a large enough effect; inconclusive means small, poorly fitted or top-dose-only effect; inactive means no such curve, though single readings can be large or run the other way.

Screening COc1ccc(NS(=O)(=O)c2ccc3c(c2)CCN3C(=O)CCC(=O)O)cc1Cl returned JMJD2A Tudor inh -5%, BAZ2B block -14% and HP1b binding inh 24%.
`CC(C)c1ccc(S(=O)(=O)c2cnc(SCC(=O)Nc3cccc(C(F)(F)F)c3)nc2N)cc1` gave JMJD2A Tudor inh -10%, BAZ2B block -1% and HP1b binding inh 22%.
`C=CCn1c(C(CCCC)CC(O)COCC(C)C)n[nH]c1=S` (configuration not stated) gave L3MBTL1 block -5%, KDM4E inh -25%, JMJD2A Tudor inh 40µM*, BAZ2B block -24%, HP1b binding inh 48% and PI5P4Ka inh 3.
Screening COc1cc2ccnc(Cc3cccc(OC)c3OC)c2cc1OC returned L3MBTL1 block -8%, KDM4E inh -20%, JMJD2A Tudor inh 79µM*, BAZ2B block -13%, HP1b binding inh 14% and PI5P4Ka inh 7.
O=C(O)/C=C/C(=O)NNC(=O)c1cc(-c2ccccc2)n[nH]1 was read as L3MBTL1 block inconclusive, KDM4E inh -4%, JMJD2A Tudor inh inconclusive, BAZ2B block -2%, HP1b binding inh 25µM* and PI5P4Ka inh inconclusive.
Screening COc1cc(OC)c(C(=O)OCC(=O)NCC2CCCCC2)cc1OC returned L3MBTL1 block 2%, JMJD2A Tudor inh -12%, BAZ2B block 7%, HP1b binding inh 11% and PI5P4Ka inh 0.
For Cc1ccc(-c2nc(NCc3ccco3)n(C(=O)c3ccco3)n2)cc1 the results were KDM4E inh inconclusive, JMJD2A Tudor inh -15%, BAZ2B block 8%, HP1b binding inh 8% and PI5P4Ka inh 2.
COC(=O)CN1C(=O)CSc2ccc(S(=O)(=O)Nc3ccc(F)c(Cl)c3)cc21 was read as JMJD2A Tudor inh -8%, BAZ2B block -1% and HP1b binding inh 39%.
Cc1ccc(C=Nc2ccc(N(C)C)cc2)o1 was read as L3MBTL1 block inconclusive, KDM4E inh 13µM*, JMJD2A Tudor inh 45µM* and HP1b binding inh inconclusive.
Screening COc1cc(C2Nc3cccc4cccc(c34)N2)ccc1OC(C)=O returned L3MBTL1 block inconclusive, KDM4E inh -1%, JMJD2A Tudor inh 56µM*, BAZ2B block inconclusive, HP1b binding inh -37% and PI5P4Ka inh inconclusive.
For O=C(CSc1nc2c([nH]c3ccccc32)c(=O)n1-c1ccccc1)N1CCCCCC1 the results were JMJD2A Tudor inh -10%, BAZ2B block -27% and HP1b binding inh 18%[57 µM].
CC(C)=Cc1oc2ccc([N+](=O)[O-])cc2c1N1CC(C)OC(C)C1 (configuration not stated) was read as KDM4E inh -4%, JMJD2A Tudor inh -12%, BAZ2B block 63µM*, HP1b binding inh inconclusive and PI5P4Ka inh -5.
Screening O=C(Nc1cccnc1)c1ccc(NS(=O)(=O)c2cc([N+](=O)[O-])ccc2Cl)cc1 returned L3MBTL1 block -25%, KDM4E inh -7%, JMJD2A Tudor inh -17%, BAZ2B block 79µM*, HP1b binding inh 20% and PI5P4Ka inh inconclusive.
`COc1ccc(-n2c(=O)c3ccc(C(=O)NCc4ccc(C)cc4)cc3n(Cc3ccc(F)cc3Cl)c2=O)cc1` gave JMJD2A Tudor inh -13% and HP1b binding inh 4%.
For COc1ccc(NC(=S)NC(=O)/C=C/c2ccco2)c(OC)c1 the results were L3MBTL1 block 2%[2.29 µM], JMJD2A Tudor inh inconclusive, BAZ2B block -24%, HP1b binding inh -4% and PI5P4Ka inh -3.
Screening COc1cccc(CNCc2ccccc2Br)c1OC returned L3MBTL1 block 2%[2.29 µM], JMJD2A Tudor inh 1.6µM*, BAZ2B block inconclusive, HP1b binding inh inconclusive and PI5P4Ka inh 0.
Screening COC(=O)Cc1c(C)c2cc3c(c(C)c2oc1=O)OCN(CCc1ccc(F)cc1)C3 returned JMJD2A Tudor inh -15%, BAZ2B block -4% and HP1b binding inh 23%.
Screening CC(C)(C)c1nnc(NC(=O)CCn2cnc3ccccc3c2=O)s1 returned L3MBTL1 block 1%, KDM4E inh 5%, JMJD2A Tudor inh -5%, BAZ2B block -22%, HP1b binding inh 38% and PI5P4Ka inh -2.
Screening COc1cccc(CNC(=O)CCC2CCCN(C(=O)c3cccnc3SC)C2)c1 (configuration not stated) returned JMJD2A Tudor inh 40µM*, BAZ2B block 7%, HP1b binding inh 4% and PI5P4Ka inh 0.
`COC(=O)C1=C(C)NC(C)=C([N+](=O)[O-])[C@H]1c1ccccc1C(F)(F)F` gave KDM4E inh 4%.
`CCOC(=O)c1[nH]n(-c2ccc(Cl)cc2)c(=O)c1C` gave L3MBTL1 block -8%, KDM4E inh 1%, JMJD2A Tudor inh 71µM*, BAZ2B block inconclusive, HP1b binding inh inconclusive and PI5P4Ka inh inconclusive.
Screening COc1ccc(O)c(/C=N/c2sc(C)c(C)c2C#N)c1 returned KDM4E inh -21%, JMJD2A Tudor inh 79µM*, BAZ2B block -33%, HP1b binding inh inconclusive and PI5P4Ka inh inconclusive.
Screening CCc1cccc(N2C(=O)CSC23C(=O)Nc2ccccc23)c1 (configuration not stated) returned JMJD2A Tudor inh -1%, BAZ2B block -13% and HP1b binding inh 31%.
`CC1CCc2[nH]c3ccc(C(=O)O)cc3c2C1` (configuration not stated) gave L3MBTL1 block 15%, JMJD2A Tudor inh -4%, BAZ2B block 19%, HP1b binding inh 37% and PI5P4Ka inh -8.
For O=C(C1=C(O)C(=O)N(c2ncccn2)C1c1ccc(Cl)cc1)c1ccco1 (configuration not stated) the results were L3MBTL1 block -50%, KDM4E inh 5%, JMJD2A Tudor inh -22%, BAZ2B block 71µM*, HP1b binding inh 18% and PI5P4Ka inh -14.
COCCNc1nc(NCCOC)c2sc(-c3ccccc3)cc2n1 was read as PI5P4Ka inh -4.
Cc1cccc(Nc2c([N+](=O)[O-])cc(C(=O)N3CC(=O)Nc4ccccc43)cc2[N+](=O)[O-])c1 was read as L3MBTL1 block -7%, KDM4E inh 4%, JMJD2A Tudor inh inconclusive, BAZ2B block inconclusive, HP1b binding inh -16% and PI5P4Ka inh 0.
O=C(N/N=C/c1ccc(Sc2ccccn2)o1)c1cc2ccccc2cc1O was read as L3MBTL1 block inconclusive, KDM4E inh -18%, JMJD2A Tudor inh -33%, BAZ2B block -7%, HP1b binding inh -4% and PI5P4Ka inh -67*.

Assay outcomes as filed in PubChem.
